A short description of assay [1]: Nuclear factor erythroid 2-related factor 2/antioxidant responsive element (Nrf2/ARE) small molecule agonists: qHTS cell viability counter screen in human keratinocytes (AID 1919968; active = well fitted curve in the direction sought with a large enough effect in the repeat runs; an effect the other way counts as inactive or inconclusive; also: nearly all actives have a fitted effect of over 55% in size; also: potency is read from the fitted curve at half-maximal effect). Put shortly:
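Fluorescence read-out from CellTiter-Fluor after 1 h at 37 C. Wells held HaCaT-derived ARE-luciferase reporter cells (1,500/well) treated 23 h with DMSO-dissolved compounds. Run in the same wells as the luciferase agonist read.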
In general terms: Quantitative high-throughput screening tests each substance at several concentrations.

The nature of assay [2]: Nuclear factor erythroid 2-related factor 2/antioxidant responsive element (Nrf2/ARE) small molecule agonists: luciferase reporter gene qHTS assay in human keratinocytes (AID 1919969). Also: nearly all actives have a fitted effect of over 35% in size. Also: potency is read from the fitted curve at half-maximal effect.
In assay [3] the target is Gonadotropin-releasing hormone receptor (Homo sapiens) (UniProt P30968). Briefly: Human gonadotropin-releasing hormone receptor (GnRHR) small molecule agonists, calcium flux assay in GnRHR-HEK293 cells (AID 1920063). Also: nearly all actives have a fitted effect of over 35% in size. A digest of the protocol:
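Calcium-dye fluorescence, Ex/Em=480/540, recorded every 1 sec over 3 min after compound addition to GnRHR-HEK293 cells. Cells had been seeded 18 hours earlier and dye-loaded for 1 hour at 37 C. Fifteen concentrations, triplicates.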

Assay [4] concerns the target KiSS-1 receptor (Homo sapiens) (UniProt Q969F8). In words: Human kisspeptin (KISS1R) small molecule agonists, calcium flux assay in KISS1R-HEK293 cells (AID 1920064; active = well fitted curve in the direction sought with a large enough effect in the repeat runs; an effect the other way counts as inactive or inconclusive). A digest of the protocol: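 Calcium flux read-out: kinetic fluorescence at Ex/Em=480/540, 1 s intervals over 3 min, after pin-tool compound addition to dye-loaded KISS1R-HEK293 cells. Fifteen concentrations, triplicates.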
(A change in cytosolic calcium serves as a functional read-out for many receptors and channels.)

The nature of assay [5]: G protein-coupled receptor (GPCR) small molecule agonists, calcium flux assay: HEK293 wild type cell line counter screen (AID 1920065). A digest of the protocol: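 Agonist mode; 18 h seeding at 37 C, 1 h dye load at 37 C; compounds pinned from DMSO, ATP as positive control; kinetic fluorescence 480/540 nm, 3 min, 1 s reads; 15 concentrations, triplicate.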
Assay [6] in a line: p53 small molecule agonists, cell-based qHTS assay with human liver microsomes: qHTS cell viability counter screen (AID 1963579). Also: nearly all actives have a fitted effect of over 45% in size. A digest of the protocol: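 Seed p53RE-bla cells at 4,000 per well; incubate 5 h at 37 C; add compound, human liver microsomes and NADPH; incubate 16 h at 37 C; add CellTiter-Glo; after 30 min at room temperature, read luminescence.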
A short description of assay [7]: p53 small molecule agonists, cell-based qHTS assay with rat liver microsomes: qHTS cell viability counter screen (AID 1963580). Also: nearly all actives have a fitted effect of over 45% in size. A digest of the protocol:
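Cytotoxicity counter screen: intracellular ATP read by CellTiter-Glo luminescence in the p53 reporter wells. HCT-116 p53RE-bla cells were treated for 16 h at 37 C alongside rat liver microsomes and NADPH, each 0.5 mg/mL final.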

Assay [8] is described as follows: p53 small molecule agonists, cell-based qHTS assay: qHTS cell viability counter screen (AID 1963581). Also: nearly all actives have a fitted effect of over 45% in size. Also: potency is read from the fitted curve at half-maximal effect. Put shortly:
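Cytotoxicity read-out: ATP-based luminescence (CellTiter-Glo, 30 min RT) measured in the same wells as the p53 reporter assay, HCT-116 p53RE-bla cells, 16 h compound exposure at 37 C.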

Assay [9] has as its target 5-hydroxytryptamine receptor 2A (Homo sapiens) (UniProt P28223). Briefly: 5-hydroxytryptamine receptor 2A (HTR2A) small molecule antagonists, cell-based qHTS assay (AID 1963586). Also: nearly all actives have a fitted effect of over 45% in size. Put shortly:
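CHO cells stably expressing human HTR2A were plated for 18 h at 37 C, then loaded with calcium dye for 1 h. Compounds were preincubated 5 min at room temperature before DOI (4 nM solution) was added. Kinetic fluorescence was read for 3 min.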

The target is the same in assay [10]. In words: 5-hydroxytryptamine receptor 2A (HTR2A) small molecule agonists, cell-based qHTS assay (AID 1963587). Also: nearly all actives have a fitted effect of over 30% in size. Put shortly:
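Kinetic calcium-flux fluorescence (2 min, 1 sec intervals) after compound addition in agonist mode. HTR2A-CHO cells were cultured 18 h, then dye-loaded 1 h at 37 C.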

In assay [11] the target is Muscarinic acetylcholine receptor M1 (Homo sapiens) (UniProt P11229). Briefly: Cholinergic receptor muscarinic 1 (CHRM1) small molecule antagonists, cell-based qHTS assay (AID 1963588). Also: nearly all actives have a fitted effect of over 40% in size. A digest of the protocol: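 Compounds were tested at 15 concentrations in three independent runs. Dye-loaded CHRM1-CHO cells were exposed 5 min at room temperature before stimulation by acetylcholine added at 50nM. Intracellular calcium was read kinetically on FDSS for 3 min.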
Chain of Muscarinic acetylcholine receptor M1 (Homo sapiens) (P11229 whole entry, looked up): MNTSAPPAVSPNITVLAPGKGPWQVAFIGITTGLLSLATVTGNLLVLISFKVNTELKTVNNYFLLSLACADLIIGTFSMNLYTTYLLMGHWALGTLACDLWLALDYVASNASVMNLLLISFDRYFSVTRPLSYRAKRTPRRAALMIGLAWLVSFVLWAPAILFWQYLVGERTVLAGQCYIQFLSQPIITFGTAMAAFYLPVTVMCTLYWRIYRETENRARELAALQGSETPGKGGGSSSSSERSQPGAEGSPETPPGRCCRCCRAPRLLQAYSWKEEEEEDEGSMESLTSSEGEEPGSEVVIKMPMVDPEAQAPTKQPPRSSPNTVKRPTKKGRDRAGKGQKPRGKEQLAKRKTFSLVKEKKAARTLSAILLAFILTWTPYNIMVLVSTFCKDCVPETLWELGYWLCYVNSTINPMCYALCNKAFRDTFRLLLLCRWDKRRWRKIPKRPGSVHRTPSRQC

For assay [12] the target is unchanged. Briefly: Cholinergic receptor muscarinic 1 (CHRM1) small molecule agonists, cell-based qHTS assay (AID 1963589). Also: nearly all actives have a fitted effect of over 35% in size. A digest of the protocol: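 Calcium flux read-out: kinetic fluorescence at 1 sec intervals after pin-tool compound addition to dye-loaded CHRM1-CHO cells (human M1). Agonist mode; 15 concentrations tested in triplicate independent runs.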
The nature of assay [13]: cAMP Responsive Elements (CRE) small molecule agonists, cell-based qHTS assay (AID 1963590). Put shortly:
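Beta-lactamase reporter readout: LiveBLAzer B/G FRET substrate, 2 h at room temperature, added after 3 h compound treatment of CRE-bla HEK 293T cells at 37 C/5% CO2.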

Assay [14] is described as follows: cAMP Responsive Elements (CRE) small molecule antagonists, cell-based qHTS assay (AID 1963591; active = well fitted inhibition curve with a large enough effect in the signal ratio in the repeat runs, not every such curve was filed as active; the % refers to the signal ratio). Put shortly:
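HEK293T CRE-bla; 18 h preincubation; compound pin-transfer; NKH477 0.25 uM final, 3 h, 37 C; LiveBLAzer FRET substrate 2 h RT.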

For assay [15], the target named is Beta-2 adrenergic receptor (Homo sapiens) (UniProt P07550). Briefly: Adrenergic beta2 receptor (ADRB2) small molecule antagonists, cell-based qHTS assay (AID 1963592). Also: series mostly up to about 92 µM; nearly all actives have a fitted effect of over 50% in size. A digest of the protocol: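 Assay format: CHO-ADRB2 cells, 18-20hr seeding at 37C/5% CO2, then compound plus 1nM isoproterenol agonist mix for 0.5hr RT. Homogeneous time-resolved fluorescence cAMP detection after 1hr, expressed as 665/615 nm ratio.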
Chain of Beta-2 adrenergic receptor (Homo sapiens) (P07550 whole entry, looked up): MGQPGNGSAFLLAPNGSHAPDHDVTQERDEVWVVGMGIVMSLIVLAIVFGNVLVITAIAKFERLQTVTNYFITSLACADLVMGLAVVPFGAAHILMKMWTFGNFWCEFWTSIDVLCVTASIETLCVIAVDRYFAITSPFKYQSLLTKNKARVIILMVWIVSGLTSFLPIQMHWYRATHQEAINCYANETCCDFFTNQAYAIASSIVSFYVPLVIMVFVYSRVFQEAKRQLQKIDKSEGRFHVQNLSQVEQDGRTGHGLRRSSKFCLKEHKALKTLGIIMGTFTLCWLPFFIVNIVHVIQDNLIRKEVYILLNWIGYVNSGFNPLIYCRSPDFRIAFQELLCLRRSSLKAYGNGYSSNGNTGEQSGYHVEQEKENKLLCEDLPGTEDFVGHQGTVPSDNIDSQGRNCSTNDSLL

Assay [16] shares this target. In words: Adrenergic beta2 receptor (ADRB2) small molecule agonists, cell-based qHTS assay (AID 1963593).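 Also: CHO cells stably overexpressing human ADRB2.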 Put shortly:
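CHO cells stably over-expressing ADRB2 were plated overnight at 37C, then dosed with compounds plus a stimulation mix containing 100uM IBMX and 25uM Ro-20-1724 for 0.5hr at room temperature. cAMP was measured by HTRF competition, 1hr.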

Assay [17] deals with D(2) dopamine receptor (Homo sapiens) (UniProt P14416). In words: Dopamine D2 receptor (DRD2) small molecule agonists, cell-based qHTS assay (AID 1963594). Also: nearly all actives have a fitted effect of over 35% in size. Put shortly:
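cAMP accumulation in DRD2-HEK293 cells measured by HTRF after 1 h detection; compounds added 10 min before NKH477 (200nM […]) forskolin-analogue stimulation, 30 min at room temperature, with Ro20-1724 present at 0.1 mM final.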

Assay [18] has the same target. In words: Dopamine D2 receptor (DRD2) small molecule antagonists, cell-based qHTS assay (AID 1963595; active = well fitted inhibition curve with a large enough effect in the signal ratio in the repeat runs, with a control signal flat; the % refers to the signal ratio). Put shortly: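 Readout: HTRF cAMP, cAMP-d2 competing with cellular cAMP for anti-cAMP cryptate, read after 1 h. Cells: DRD2-HEK293. Conditions: 0.1 mM Ro20-1724, 12 nM quinpirole, 200 nM NKH477, 30 min RT.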
Assay [19] is described as follows: p53 small molecule agonists, cell-based qHTS assay with rat liver microsomes (AID 1963578). Also: potency is read from the fitted curve at half-maximal effect. Put shortly:
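Fluorescence from a beta-lactamase reporter under a p53 response element was measured after cells had been incubated 16 h at 37 C with test compound and rat liver microsomes plus NADPH (0.5 mg/mL final each).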

Assay [20] can be described thus: p53 small molecule agonists, cell-based qHTS assay (AID 1963582; active = well fitted activation curve with a large enough effect in the signal ratio in the repeat runs, not every such curve was filed as active; the % refers to the signal ratio; also: potency is read from the fitted curve at half-maximal effect). Put shortly: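 Fluorescence intensity read-out of a beta-lactamase reporter under a p53 response element. Cells were exposed to DMSO-dissolved compounds for 16 h at 37 C, then developed with FRET substrate for 2 h at RT.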

The structures appear in SMILES notation. Values without a mark were called inactive. Records with an inconclusive call do not appear. Active and inactive are the calls of the source. Unless noted, calls follow the shape of the full dose curve.

The values that follow come from PubChem BioAssay (Tox21).

Chain of KiSS-1 receptor (Homo sapiens) (Q969F8 whole entry, looked up): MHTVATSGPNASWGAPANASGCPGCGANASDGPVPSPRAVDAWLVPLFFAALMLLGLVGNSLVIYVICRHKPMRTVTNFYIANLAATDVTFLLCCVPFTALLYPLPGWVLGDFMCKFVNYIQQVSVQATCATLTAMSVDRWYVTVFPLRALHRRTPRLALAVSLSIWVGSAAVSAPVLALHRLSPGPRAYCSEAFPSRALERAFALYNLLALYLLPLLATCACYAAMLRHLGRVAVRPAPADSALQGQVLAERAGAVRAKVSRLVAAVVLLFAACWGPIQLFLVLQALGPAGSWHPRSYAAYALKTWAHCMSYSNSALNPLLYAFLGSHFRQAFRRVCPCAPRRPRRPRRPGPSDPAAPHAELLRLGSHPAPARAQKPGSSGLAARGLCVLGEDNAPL
Chain of 5-hydroxytryptamine receptor 2A (Homo sapiens) (P28223 whole entry, looked up): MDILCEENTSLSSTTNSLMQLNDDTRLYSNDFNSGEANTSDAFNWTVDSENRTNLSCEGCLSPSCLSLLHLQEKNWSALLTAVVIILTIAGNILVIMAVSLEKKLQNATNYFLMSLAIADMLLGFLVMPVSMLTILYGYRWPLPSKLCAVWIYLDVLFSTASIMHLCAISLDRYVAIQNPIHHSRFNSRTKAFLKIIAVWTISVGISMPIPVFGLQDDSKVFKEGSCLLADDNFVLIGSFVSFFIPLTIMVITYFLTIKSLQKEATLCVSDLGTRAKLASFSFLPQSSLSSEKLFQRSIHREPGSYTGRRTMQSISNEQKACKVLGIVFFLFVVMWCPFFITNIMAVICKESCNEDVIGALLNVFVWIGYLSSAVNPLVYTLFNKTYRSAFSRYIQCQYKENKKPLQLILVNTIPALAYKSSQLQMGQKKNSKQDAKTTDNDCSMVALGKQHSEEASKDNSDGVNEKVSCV
Chain of Gonadotropin-releasing hormone receptor (Homo sapiens) (P30968 whole entry, looked up): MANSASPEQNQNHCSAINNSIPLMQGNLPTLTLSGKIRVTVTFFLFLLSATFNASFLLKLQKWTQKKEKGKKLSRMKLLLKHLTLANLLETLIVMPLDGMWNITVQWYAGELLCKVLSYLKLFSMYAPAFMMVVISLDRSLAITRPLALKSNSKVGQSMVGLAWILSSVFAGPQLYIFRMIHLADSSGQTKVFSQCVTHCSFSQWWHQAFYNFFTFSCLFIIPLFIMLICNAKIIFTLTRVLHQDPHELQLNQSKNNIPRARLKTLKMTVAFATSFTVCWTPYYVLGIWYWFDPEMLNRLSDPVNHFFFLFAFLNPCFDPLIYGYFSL
Chain of D(2) dopamine receptor (Homo sapiens) (P14416 whole entry, looked up): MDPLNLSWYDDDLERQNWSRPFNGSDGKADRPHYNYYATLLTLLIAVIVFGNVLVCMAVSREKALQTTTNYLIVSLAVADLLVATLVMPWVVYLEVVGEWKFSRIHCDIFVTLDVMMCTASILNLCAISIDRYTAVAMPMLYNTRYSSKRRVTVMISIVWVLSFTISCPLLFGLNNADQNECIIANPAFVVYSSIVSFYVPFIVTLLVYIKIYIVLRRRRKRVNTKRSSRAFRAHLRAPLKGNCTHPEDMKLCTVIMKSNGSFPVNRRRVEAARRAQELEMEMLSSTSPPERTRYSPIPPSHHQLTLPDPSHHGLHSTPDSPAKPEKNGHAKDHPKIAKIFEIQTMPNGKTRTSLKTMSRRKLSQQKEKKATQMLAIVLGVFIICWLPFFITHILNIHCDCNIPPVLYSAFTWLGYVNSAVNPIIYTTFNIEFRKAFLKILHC

With `C=CC(=O)OCC`, the Potency entry in assay [1], in assay [2], in assay [3], in assay [4], in assay [5] and in [6] was “inactive” each time. Besides, the Potency entry in assay [7], in assay [8], in assay [9], in assay [10], in [11] and in assay [12] was “inactive” throughout. Also, the Potency entry in assay [13], in [14], in assay [15], in assay [16], in assay [17] and in assay [18] was “inactive” each time.
`O=C(Nc1ccccc1-c1ccc(Cl)cc1)c1cccnc1Cl`: the Potency result in assay [1], in assay [3], in [4], in [5], in assay [19] and in assay [7] was “inactive” throughout. The Potency entry in [10], in [12] and in assay [18] was “inactive” each time. In addition, the Potency in assay [2] is 68.6 µM (active).
On to `O=c1oc2ccccc2c(O)c1Cc1c(O)c2ccccc2oc1=O`, for which the Potency entry in assay [1], in assay [2], in [3], in assay [4], in assay [5] and in assay [19] was “inactive” in each case. Further, the Potency result in assay [6], in assay [7], in assay [14], in assay [15], in assay [16] and in assay [17] was “inactive” throughout. Further, the Potency entry in assay [18] is “inactive”. Besides, the Potency in assay [20] is 5 µM (active).
For `CCN1CCC2(CC1)COc1cc3c(cc12)N(C(=O)c1ccc(-c2ccc(-c4nnc(C)o4)cc2C)cc1)CC3`, the Potency was 25.2 µM (active) in assay [1] and 42.2 µM (active) in assay [8]. For the same compound, the Potency result in [2], in [3], in [4], in assay [5], in assay [19] and in [9] was “inactive” each time. In addition, the Potency result in assay [12], in [17] and in assay [18] was “inactive” each time.
For `OC(c1ccc(F)cc1)(c1cncnc1)c1ccccc1Cl` (configuration not stated), the Potency entry in [1], in [2], in assay [3], in assay [4], in assay [5] and in assay [6] was “inactive” in each case. The Potency result in assay [7], in [8], in assay [20], in [9], in assay [10] and in assay [13] was “inactive” throughout. Moreover, the Potency result in [14], in assay [15], in [16], in assay [17] and in assay [18] was “inactive” in each case.
Regarding `c1ccc2cc3c(cc2c1)-c1cccc2cccc-3c12`, the Potency result in assay [1], in [2], in assay [3], in [4], in assay [5] and in [6] was “inactive” each time. Besides, the Potency entry in assay [8], in assay [10], in assay [11], in assay [12], in assay [15] and in assay [16] was “inactive” throughout. In assay [17], the Potency result is “inactive”. For the same compound, the Potency in [19] was 18 µM (active).
As for `CC(C)(COCC1CO1)COCC1CO1` (configuration not stated), the Potency entry in [1], in assay [3], in assay [4], in assay [5], in assay [19] and in assay [6] was “inactive” in each case. For the same compound, the Potency entry in assay [8], in [20], in assay [9], in assay [10], in assay [11] and in assay [12] was “inactive” throughout. Also, the Potency entry in assay [13], in [14], in assay [15], in assay [16] and in assay [18] was “inactive” throughout. Moreover, in assay [2], the Potency was 68.6 µM (active).
